The structures appear in SMILES notation. Inconclusive results are not listed. Entries that show only a call come without a potency. Calls of active or inactive are those of the source. Calls follow the shape of the dose curve; as a rule, active = well fitted inhibition curve with a large enough effect; inconclusive = small, poorly fitted or top-dose-only effect; inactive = flat fitted curve, though single readings scatter.

The target in this test is Phospholipid hydroperoxide glutathione peroxidase GPX4 (Homo sapiens) (UniProt P36969). Briefly: Primary qHTS Assay for Inhibitors of Recombinant Selenoprotein Glutathione Peroxidase 4 (GPX4) (AID 1845192). Also: nearly all actives have a fitted effect of over 65% in size. The following applies: recombinant GPX4, GR-coupled NADPH fluorescence, 15 min; series mostly up to 50 µM. In short, it runs like this: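 qHTS, GR-coupled: GPX4 200 nM + cpd 30 min RT → GSH 1 mM, NADPH 0.5 mM, GR 100 nM → CHP 0.5 mM start; fluor 340/450 at t0 and t15 min; no-enzyme wells as control.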
Sequence of Phospholipid hydroperoxide glutathione peroxidase GPX4 (Homo sapiens) (P36969 whole entry, looked up): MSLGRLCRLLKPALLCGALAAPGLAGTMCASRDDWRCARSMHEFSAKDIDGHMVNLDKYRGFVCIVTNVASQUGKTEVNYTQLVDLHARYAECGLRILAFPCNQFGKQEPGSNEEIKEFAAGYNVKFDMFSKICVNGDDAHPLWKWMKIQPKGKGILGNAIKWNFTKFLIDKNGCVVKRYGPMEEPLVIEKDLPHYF
As to `CC1=C2[C@@H]([C@H](C)CC[C@H]2/C=C(\C)C(=O)O)[C@H](O)C1`, the Potency entry is “inactive”. In the case of `CC(C)=CCC/C(C)=C/CC/C(C)=C/CC[C@]1(C)CCc2cc(O)cc(C)c2O1`, the Potency result was “inactive”.

Regarding `COc1cc(/C=C/C(=O)OC[C@H]2O[C@H](O[C@]3(CO)O[C@H](CO)[C@@H](O)[C@@H]3O)[C@H](O)[C@@H](O)[C@@H]2O)cc(OC)c1O`, the Potency result was “inactive”. In the case of `C=C(C)[C@@H]1CC[C@](C)(O)[C@@H](OC(=O)c2ccccc2)C1`, the Potency result is “inactive”. The same measure for `C=CC1(C)C=C2C(O)CC3C(C)(C(=O)O)CCCC3(C)C2CC1` (stereo not drawn): “inactive”.

Consider `CC1(C)CCC(C)(C)c2cc([C@@H](O)C(=O)Nc3ccc(C(=O)O)cc3F)ccc21`, for which the Potency entry was “inactive”. As for `CCCn1cnc2c(NCc3ccccc3)nc(N[C@H](CC)CO)nc21`, the Potency entry was “inactive”. For the compound `C=CCc1ccc(O[C@@H]2O[C@H](CO[C@@H]3O[C@@H](C)[C@H](O)[C@@H](O)[C@H]3O)[C@@H](O)[C@H](O)[C@H]2O)cc1`, the Potency entry was “inactive”. As for `CC1=C(C)C(=O)OC(C(C)C2C(O)CC3C4C5OC5C5(O)CC(OC6OC(CO)C(O)C(O)C6O)CC(O)C5(C)C4CCC32C)C1` (stereo not drawn), the Potency result was “inactive”. As for `COC(=O)[C@]12C(=O)C(C)=C(O)[C@@]1(C)C(C)=CC1[C@@]34CC[C@@H](OC(C)=O)C(C)(C)C3[C@H](C[C@]12C)OC4=O` (stereo partly drawn), the Potency result was “inactive”. As for `CCCCS(=O)(=O)Nc1ncnc(OCCOc2ncc(Br)cn2)c1-c1ccc(Br)cc1`, the entry is “inactive”. For `CC(C)(O)c1ccc2c(c1)C(=O)CC1[C@](C)(CO)CCC[C@]21C` (stereo partly drawn), the Potency entry was “inactive”. Take `COc1cc(C/C(=C/NC(C)=O)N(CC(=O)Cc2ccccc2)C(C)=O)cc2c1OCO2`: the Potency entry is “inactive”. As for `CC(C)=CCCC1(C)Oc2cc3c(c4c2C2C(O4)C(C)(O)CCC21)CN(C(CCC(=O)O)C(=O)O)C3=O` (stereo not drawn), the Potency result was “inactive”.

As for `CC(/C=C/C1(O)C2(C)COC1(C)CC(=O)C2)O[C@@H]1O[C@H](CO)[C@@H](O)[C@H](O)[C@H]1O` (stereo partly drawn), the Potency entry was “inactive”. As to `C[C@@H]1CC[C@]2(C)C3(C)CC[C@@]2(OC3=O)[C@@]12C[C@H](c1ccoc1)OC2=O`, the Potency entry was “inactive”. As to `Cc1coc2c1CC1OC1(C)CCC1OC1(C)C2` (stereo not drawn), the Potency result was “inactive”.

With `CC1(C)CC[C@]2(C(=O)O)CC[C@]3(C)C(=CCC4[C@@]5(C)C[C@@H](O)[C@H](O)C(C)(C)C5CC[C@]43C)[C@@H]2[C@@H]1O` (stereo partly drawn), the Potency entry is “inactive”. For `COC(=O)[C@@]1(C)CC[C@]2(C(=O)O[C@@H]3O[C@H](CO)[C@@H](O)[C@H](O)[C@H]3O)CC[C@]3(C)C(=CCC4[C@@]5(C)CC[C@H](O[C@@H]6O[C@H](C(=O)O)[C@@H](O)[C@H](O)[C@H]6O)C(C)(C)C5CC[C@]43C)[C@@H]2C1` (stereo partly drawn), the Potency entry was “inactive”.

On to `COc1cc(N2CCC(N(C)C)CC2)ccc1Nc1ncc(Cl)c(Nc2ccccc2P(C)(C)=O)n1`, for which the Potency result is “inactive”. On to `C=C1CCC2C(C)(C)C(O)CCC2(C)C1CCC(C)CCOC(=O)CCC(=O)O` (stereo not drawn), for which the Potency entry is “inactive”.

Turning to `Cc1cc(Nc2ncc(Cl)c(Nc3ccccc3S(=O)(=O)C(C)C)n2)c(OC(C)C)cc1C1CCNCC1`, the Potency result is “inactive”. As for `C=C1CC2(C(=O)O)CC1CCC2C1(C)CCCC2(C)C(=O)OC(O)C21` (stereo not drawn), the entry is “inactive”; as for `COc1ccc(C(=O)O[C@H]2CC(C)=CC[C@@]3(C)[C@@H](OC(C)=O)C[C@@](O)(C(C)C)[C@H]23)cc1`, “inactive”; as for `C=C(C)C(C)C1OC23CC4(CO2)C(CCC2C5(C)CCC(OC6OCC(O)C(OC7OC(CO)C(O)C(OC8OCC(O)C(O)C8O)C7O)C6OC6OC(CO)C(O)C6O)C(C)(C)C5CCC24C)C3C(C)(O)C1OC(C)=O` (stereo not drawn), “inactive”. Consider `CC1CCC(=O)CC(O)C(O)CC(=O)O1` (stereo not drawn), for which the Potency entry is “inactive”. As for `CCOc1ccc(C(Nc2ccccn2)c2ccc3ccc(C)nc3c2O)cc1C` (stereo not drawn), the Potency result was “inactive”. Turning to `C=CCc1ccc(O[C@@H]2O[C@H](CO)[C@@H](O)[C@H](O)[C@H]2O)c(OC)c1`, the Potency result is “inactive”. In the case of `O=C(O)C[C@H]1CCC(=O)[C@@H]1C/C=C\CCOC1OC(CO)C(O)C(O)C1O` (stereo partly drawn), the Potency result is “inactive”. `OCCc1ccc(O[C@@H]2O[C@H](CO)[C@@H](O)[C@H](O)[C@H]2O)c(O)c1`: the Potency result was “inactive”.

Take `C[C@@H]1CC[C@]2(C(=O)O[C@@H]3O[C@H](CO)[C@@H](O)[C@H](O)[C@H]3O)CC[C@]3(C)C(=CCC4[C@@]5(C)C[C@@H](O)[C@H](O)C(C)(C)C5CC[C@]43C)C2[C@]1(C)O` (stereo partly drawn): the Potency result was “inactive”.

Regarding `COc1cccc2c1CCC[C@H]2CN(C)CCc1ccc2ccoc2c1`, the Potency entry was “inactive”.

As for `C=C(C)C(=O)O[C@H]1C[C@@](C)(OC(C)=O)[C@@]2(O)CC[C@@](C)(O)[C@H](OC(C)=O)[C@@]23OC(=O)C(COC)=C13`, the Potency entry is “inactive”.

The values above are taken from PubChem BioAssay (NCATS).
